Source: PubChem (National Center for Advancing Translational Sciences (NCATS))
Many of the other results were omitted from the sample, so hits are more common in it than they were.
RE007 growth inh – qHTS Assay for Inhibitors of the HIV-1 protein Vpr; S. pombe RE007 Vpr strain, BacTiter-Glo ATP luminescence, 24 h; Potency, µM (doses to about 92.2 µM), without a hit: top-dose activity change, negative = less growth, hits mostly inhibitors; 0.21% of 360,000 active; active = well fitted falling curve with a large enough effect; inconclusive = small, poorly fitted or top-dose-only effect; inactive = no such curve, though single readings can be large or run the other way; note: potency is the fitted concentration of half-maximal effect; % is set by controls: 0 for no effect and ±100 for the full control effect; nearly all actives have a fitted effect of over 50% in size
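Fission yeast strain RE007, carrying one chromosomally integrated HIV-1 vpr copy, was seeded at OD 0.01 in PMG+AL medium with 23 nL pinned compound. After 24 h at 30 °C and 99% humidity, viability was read by BacTiter-Glo luminescence.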
Cycloheximide cs – Cycloheximide Counterscreen for Small Molecule Inhibitors of Shiga Toxin; cell reporter, cycloheximide protein synthesis inhibition counterscreen; max response, %; 12% of 300,000 active; in the data active = max response mostly above about 13%, no sharp cut-off; inactive = mostly below about 14%; note: read at 38.3 µM for the half of the compounds with a filed dose; 0% is about no effect
Shiga inhibitor – A qHTS for Small Molecule Inhibitors of Shiga Toxin. 9.2% of 290,000 active. AID 2315, 2010. Vero cells, Shiga toxin protein synthesis inhibition reporter. inhibition, % at 38.7 µM; in the data active = inhibition mostly above about 28%, no sharp cut-off; inactive = mostly below about 43%; note: 0% is about no effect
FBPA Giardia inh – qHTS Assay for Inhibitors of Fructose-1,6-bisphosphate Aldolase from Giardia Lamblia. Potency, µM (series often up to 59.6 µM), for inactives: top-dose activity, negative = inhibition, usual class: inhibitors. purified Giardia FBPA. A8B2U2. 0.71% of 290,000 active; note: potency is the fitted concentration of half-maximal effect; % is set by controls: 0 for no effect and ±100 for the full control effect; nearly all actives have a fitted effect of over 55% in size
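40 nM FBPA preincubated 10 min at RT with compound (up to 57.5 uM final), then substrate plus GAPDH/TPI/NAD/arsenate coupling and diaphorase/resazurin added. Fluorescence read after 20 min at RT, 525/598 nm.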
Tb PYK inh – qHTS of Trypanosoma Brucei Inhibitors | 0.12% of 410,000 active | AID 624173, 2012 | Potency, µM (highest dose often 76.8 µM), without a hit: at the top dose activity, negative = inhibition, hits mostly inhibitors | pyruvate kinase (Trypanosoma brucei), Q57TT1 | TbPYK enzyme, Kinase-Glo Plus ATP luminescence, 45 min; note: potency is the fitted concentration of half-maximal effect; % is set by controls: 0 for no effect and ±100 for the full control effect; nearly all actives have a fitted effect of over 50% in size
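Glycolytic pyruvate kinase of T. brucei was incubated with substrate, test compound and 130 uM ADP for 45 minutes at room temperature. Luminescent Kinase-Glo Plus signal was measured after 10 minutes.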
LmPK inh – qHTS Assay for Inhibitors of Leishmania Mexicana Pyruvate Kinase (LmPK); Q27686; purified LmPK, Kinase-Glo ATP luminescence, 1 h; Potency, µM (highest dose often 57.5 µM), for inactives: top-dose activity change, negative = inhibition, usual class: inhibitors; 0.37% of 290,000 active; note: potency is the fitted concentration of half-maximal effect; % is set by controls: 0 for no effect and ±100 for the full control effect
Target sequence (Q27686 whole entry, looked up): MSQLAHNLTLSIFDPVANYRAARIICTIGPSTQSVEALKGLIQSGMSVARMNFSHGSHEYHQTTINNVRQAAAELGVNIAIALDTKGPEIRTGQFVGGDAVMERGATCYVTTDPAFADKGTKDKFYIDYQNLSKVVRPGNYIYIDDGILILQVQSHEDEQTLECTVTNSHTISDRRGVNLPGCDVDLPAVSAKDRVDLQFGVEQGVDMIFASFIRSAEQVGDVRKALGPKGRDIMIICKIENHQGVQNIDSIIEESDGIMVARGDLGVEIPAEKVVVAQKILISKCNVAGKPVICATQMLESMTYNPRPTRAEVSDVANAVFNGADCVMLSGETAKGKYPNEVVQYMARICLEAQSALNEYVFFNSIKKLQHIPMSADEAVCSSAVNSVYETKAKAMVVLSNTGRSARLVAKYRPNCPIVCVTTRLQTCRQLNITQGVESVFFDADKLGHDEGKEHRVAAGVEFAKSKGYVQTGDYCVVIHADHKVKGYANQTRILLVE
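ATP generated from ADP (0.1 mM) and PEP (0.5 mM) by 0.1 nM LmPK over 1 h at room temperature (pH 7.2 imidazole buffer) was detected by coupled luciferase luminescence. Values were normalized to uninhibited and no-enzyme wells.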
* = called active by the depositor; u = inconclusive; x = no result given; + = active, no number; [ ] = another dose, or the depositor's remark. Unless noted, calls come from the whole dose curve; as a rule, active = well fitted curve in the direction sought with a large enough effect; inconclusive = small, poorly fitted or top-dose-only effect, or another doubt; inactive = no such curve, though single readings can be large; an effect the other way counts as inactive or inconclusive.

SMILES	RE007 growth inh	Cycloheximide cs	Shiga inhibitor	FBPA Giardia inh	Tb PYK inh	LmPK inh
O=C(CSc1nnc(NC(=O)c2ccc3c(c2)OCO3)s1)NCc1ccco1	-10.5%	23.2*	34.5	-1.1%	0.6%	-17.8%
Cc1cc(C)n(CCC(=O)Nc2ccc(Cl)cc2)n1	x	x	x	x	-3.9%	x
CN(Cc1ccccc1)C(=O)COC(=O)c1ccc(Cl)c(N)c1	2.6%	51.2*	66.7*	1.6%	3.2%	5.0%
CCCC(=O)N1CCN(c2ccc(NC(=O)c3cccs3)cc2Cl)CC1	7.5%	1.2	-12.2	-10.5%	-1.2%	1.9%
O=[N+]([O-])c1cccc(-c2ccc(/C=N/NC(=S)Nc3cccc(F)c3)o2)c1	-14.7%	0.8	9.9	8.7%	-5.3%	0.5%
CC(=O)C1=C(O)C=C2Oc3c(C(C)=O)c(O)c(C)c(O)c3C2(C)C1=O (configuration not stated)	x	x	x	13.5%	x	x
Cc1cccc(OCC(=O)Nc2ccncc2)c1C	-16.4%	12.4*	3.2	10.6%	-1.0%	-1.2%
CC(=O)CSc1nnc(-c2ccncc2)n1C	-0.9%	-3.5	-12.9	2.1%	2.0%	3.4%
CCOc1ccc(-c2nc(CSc3nnc(N)s3)cs2)cc1OC	4.9%	33.2*	84.8*	-1.5%	-7.4%	3.3%
O=C(Nc1ccc(N2CCOCC2)cc1)Nc1cnsn1	-3.6%	44.3*	34.1*	-12.2%	-21.0%	-6.1%
Cc1ccc(Nc2ccc3nonc3c2[N+](=O)[O-])cc1	-10.3%	-7.8	29.9	3.3%	2.0%	-5.7%
COc1ccc(C2C(C(N)=O)=C(C)Nc3nc(SCc4ccccc4Cl)nn32)cc1OC (configuration not stated)	x	x	x	x	0.5%	x
COc1ccc(/C=C2/C(=O)N(c3c(F)c(F)c(F)c(F)c3F)N=C2C)cc1	0.6%	20.3*	x	3.2%	-17.5%	-4.2%
Cc1cccc(-n2ncc3c(N4CCC5(CC4)OCCO5)ncnc32)c1	6.3%	12.7*	48.6	2.6%	-5.6%	1.9%
O=C(CCOc1ccccc1)Nc1nnc(-c2ccc3c(c2)OCCO3)o1	22.8%	21.1*	47.2	0.4%	27.0%	8.2%[11.5 µM]
COc1ccc(-n2cc(C(=O)Oc3cc(C)cc(C)c3)c3ccccc3c2=O)cc1	x	x	x	x	-1.9%	x
Cc1noc(C)c1-c1ccc2ncnc(NCC3CCN(C)CC3)c2c1	x	28.2	21.0	-0.2%	x	x
O=C(c1cccc(Cl)c1)N1CCC(N2CCC(C(=O)N3CCOCC3)CC2)CC1	-16.8%	-1.0	11.3	-2.2%	2.9%	-2.1%
CCOC(=O)c1noc2nc(C)n(CC(=O)Nc3ccc(Br)cc3C)c(=O)c12	x	x	x	x	2.6%	x
Cc1cc(=O)[nH]c(SCC(=O)Nc2nc3c(s2)CCCC3)n1	-15.5%	10.0	23.6	0.9%	-1.1%	-1.1%
Cc1ccc[n+](-c2[nH]c(=O)sc2/C=N/N=C(\[O-])c2cccnc2)c1	18.7%	-1.8	28.5	2.1%	-4.6%	2.2%
CCNC(=O)N1C(=O)C2(OCCO2)c2ccccc21	20.1%	1.1	2.2	-0.7%	-0.5%	4.1%
Cc1cccc(C)c1NC(=O)C(=O)c1cn(C)c2ccccc12	-18.1%	10.0	26.1	-5.8%	4.3%	8.0%
COc1ccc(S(=O)(=O)N2CCCc3ccccc32)cc1OC	2.5%	32.9*	55.5*	-6.8%	9.6%	8.3%
Cn1cccc1C(=O)N1CCC2(CCCN(Cc3ccccc3)C2)CC1	x	x	x	1.0%	-0.9%	x
SMILES	RE007 growth inh	Cycloheximide cs	Shiga inhibitor	FBPA Giardia inh	Tb PYK inh	LmPK inh
Cc1ccc(-c2nc(NCc3ccco3)n(C(=O)c3ccco3)n2)cc1	2.3%	42.1*	121.6*	0.3%	0.3%	-1.8%
c1ccc(Cc2nc(-c3ccccn3)no2)cc1	6.4%	50.2*	94.2*	-3.8%	-14.4%	-13.1%
O=C(Nc1cccnc1)c1sc2cccc(F)c2c1Cl	u	38.2*	47.4*	-0.5%	-6.1%	-1.5%
COc1ccccc1OCCNC(=O)c1cc(F)c(F)cc1Cl	-4.1%	29.9*	25.5*	0.6%	-2.6%	1.2%
CCc1ccccc1NC(=O)c1noc(C(C)C)c1[N+](=O)[O-]	13.4%	5.2	20.8	-2.8%	-5.1%	0.2%
CCOc1ccc(/C=C2\SC(=S)N(CC(=O)NCCCN3CCOCC3)C2=O)cc1	7.9%	21.5*	46.8*	x	-6.9%	-4.4%
Cc1nnc(CN(C)C(=O)c2cc(COc3ccc(C)c(C)c3)on2)o1	-0.9%	35.9*	43.7	x	0.0%	5.5%
O=C(Cn1ncc2c3ccccc3n(Cc3cccc(Cl)c3)c2c1=O)NCCC1=CCCCC1	x	x	x	x	2.7%	x
COc1cc(NC(=O)c2cccc(Br)c2)nc(OC)n1	0.0%	40.4*	71.0*	-5.2%	2.2%	-8.1%
CN(Cc1ccccc1)C(=O)COc1ccc(Br)cc1Cl	-11.0%	20.3*	38.1	-4.3%	-9.9%	12.5%
O=C(O)c1ccc(Oc2ccc([N+](=O)[O-])cc2)c([N+](=O)[O-])c1	6.6%	x	x	x	3.9%	x
COc1ccc(CCNC(=O)c2ccc3c(c2)c(C)c(C)n3Cc2ccccc2)c(OC)c1OC	x	x	x	x	0.2%[15.4 µM]	x
Cc1oc2cc3oc(=O)c(CCC(=O)NCCCn4ccnc4)c(C)c3cc2c1C	-22.8%	7.8*	15.2	-0.9%	-15.3%	-3.4%
C=C(C)C(O)C(CC/C=C(\C)C(=O)OCC)OC (configuration not stated)	x	x	x	-3.3%[12.9 µM]	x	x
Cc1ccccc1-c1nn2c(=O)cc(CN3CCN(C(=O)c4ccccc4Br)CC3)nc2s1	x	x	x	x	2.1%	x
Cc1csc(Cn2c(CN(C)C)nc3ccccc3c2=O)n1	0.8%	-2.0	-12.2	0.4%	-9.5%	-0.7%
O=S(=O)(NCCc1ccccc1)c1ccc(Br)s1	-7.1%	-1.5	18.6	x	-5.9%	3.7%
CC(=O)c1c(C)[nH]c(C(=O)Nc2cc(F)ccc2C)c1C	-0.6%	9.7	-1.0	7.0%	4.5%	0.0%
Brc1ccc(-c2nc3ccccc3s2)s1	u	47.8*	96.2*	-1.8%	2.6%	28.2µM*
CCOCC(=O)Nc1ccc(C(=O)Nc2ccccc2Cl)cc1	x	25.5*	31.1	-2.5%	x	-1.4%
Cc1ccc(-c2cnn(-c3cccc([N+](=O)[O-])c3)c2N)cc1	-8.7%	46.0*	102.7*	-0.5%	7.9%	-4.7%
CCOc1ccccc1/C=C/c1nc2ccccc2[nH]c1=O	-9.4%	13.4*	17.1	-19.1%	-12.9%	-1.1%
COc1ccccc1OCc1ccc(C(=O)NC(C)(C)C)o1	-8.0%	12.2*	20.4	0.2%	1.1%	3.0%
COc1cccc(-c2nc(N)nc(SC)c2C#N)c1	4.0%	13.7*	31.1	2.1%	1.1%	0.4%
